# Records with an inconclusive call do not appear. Calls of active or inactive are those of the source. Unless noted, calls follow the shape of the dose curve; as a rule, active = well fitted curve in the direction sought with a large enough effect; inconclusive = small, poorly fitted or top-dose-only effect, or another doubt; inactive = no such curve, though single readings can be large; an effect the other way counts as inactive or inconclusive. Where a SMILES comes first, the peptide text is derived from it. [ ]: non-standard residue; d: D form.
# Legend:
# [1] = qHTS to identify inhibitors of the type 1 interferon - major histocompatibility complex class I in skeletal muscle: primary screen against the NCATS Mechanism Interrogation Plate v5.0 (MIPE) Libary (AID 1347411); also: nearly all actives have a fitted effect of over 65% in size;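 as to activity change, negative = inhibition: plate controls were vehicle for no effect and reference inhibitor for full effect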
# How it was run: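 Luminescence from HiBiT-tagged endogenous HLA-B*08:01 served as the MHC class I read-out. CRISPR-engineered C25cl48 human myoblasts received 4.0 ng/ml IFN-beta plus compound for 24 hrs, with an 11-point, 1:3 series topping at 46 uM final.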
# [2] = Primary qHTS for inhibitors of nuclear receptor binding SET domain protein 2 (NSD2) in an isogenic RCH-ACV NSD2 p.E1099K mutant (9B) (AID 1645876); also: nearly all actives have a fitted effect of over 70% in size; as to activity change, negative = viability loss: % is scaled to controls: 0 for no effect and ±100 for the full control effect
# [3] = Primary qHTS for inhibitors of nuclear receptor binding SET domain protein 2 (NSD2) in an RCH-ACV wild type WT cells (2C) (AID 1645877); also: nearly all actives have a fitted effect of over 70% in size; as to activity change, negative = cell killing: % is scaled to controls: 0 for no effect and ±100 for the full control effect
# [4] = molecular target: Glutathione peroxidase 1 (Homo sapiens) (UniProt P07203); test: Primary qHTS Assay for Inhibitors of Recombinant Selenoprotein Glutathione Peroxidase 1 (GPX1) (AID 1845191); also: nearly all actives have a fitted effect of over 65% in size
# Sequence of Glutathione peroxidase 1 (Homo sapiens) (P07203 whole entry, looked up): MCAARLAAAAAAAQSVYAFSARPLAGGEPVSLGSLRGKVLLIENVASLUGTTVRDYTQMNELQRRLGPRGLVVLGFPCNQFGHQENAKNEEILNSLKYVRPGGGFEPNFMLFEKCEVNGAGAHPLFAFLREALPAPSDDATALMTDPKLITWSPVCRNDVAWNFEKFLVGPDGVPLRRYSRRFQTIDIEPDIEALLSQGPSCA
# How it was run: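 Recombinant GPX1 (10 nM final) was preincubated with compound for 30 min at room temperature, then reacted with 1 mM GSH, 0.5 mM CHP, 0.5 mM NADPH and 100 nM glutathione reductase; NADPH fluorescence (340/450 nm) was read at 0 and 15 min.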
# [5] = molecular target: Phospholipid hydroperoxide glutathione peroxidase GPX4 (Homo sapiens) (UniProt P36969); test: Primary qHTS Assay for Inhibitors of Recombinant Selenoprotein Glutathione Peroxidase 4 (GPX4) (AID 1845192); conditions: outcome: dose series up to 50 µM unless noted; also: nearly all actives have a fitted effect of over 65% in size; as to activity change, negative = inhibition: series mostly up to about 50 µM; % is scaled to controls: 0 for no effect and ±100 for the full control effect
# Sequence of Phospholipid hydroperoxide glutathione peroxidase GPX4 (Homo sapiens) (P36969 whole entry, looked up): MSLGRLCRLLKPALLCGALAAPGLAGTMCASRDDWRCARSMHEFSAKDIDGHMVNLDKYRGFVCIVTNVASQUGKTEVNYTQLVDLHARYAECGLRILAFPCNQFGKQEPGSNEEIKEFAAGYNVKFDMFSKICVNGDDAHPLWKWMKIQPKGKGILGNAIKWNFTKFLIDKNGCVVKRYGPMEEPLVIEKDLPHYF
# How it was run: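 GR-coupled readout: 100 nM GR, 1 mM GSH, 0.5 mM NADPH; NADPH fluorescence (ex 340/em 450 nm) read at t=0 and after 15 min RT. GPX4 200 nM, preincubated 30 min with compound; substrate 0.5 mM CHP.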
# [6] = qHTS drug screen for cell cycle checkpoint inhibitors in PARPi-resistant BRCA-mutant ovarian cancer cell lines. (AID 1963452; calls by dose curve); conditions: PEO1/OlaR viability, CellTiter-Glo luminescence, 96 h; for Z-AUC: stronger effect = lower value
# How it was run: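 PEO1, PEO4 and PEO1/OlaR ovarian cancer cells, 600 per well, exposed 96 h at 37C to a dilution series. Viability read by CellTiter-Glo luminescence, normalized to DMSO and empty wells; activity summarized as Z-AUC.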
# [7] = measured here: PEO1 parental Z-AUC
# Potency is read from the fitted curve at half-maximal effect.
Compound,Potency [1],Potency [2],Potency [3],Potency [4],Potency [5],Z-AUC [6],"Z-AUC [6, 7]",Z-AUC ([6]; measured here: PEO4 Z-AUC),"activity change, negative = inhibition [1]","activity change, negative = viability loss [2]","activity change, negative = cell killing [3]",outcome [4],"activity change, negative = inhibition [5]",Potency [6]
O=C(Nc1ccccc1)Nc1ccc(-c2ccc(C(=O)[C@@H]3CCC[C@H]3C(=O)O)cc2)cc1,inactive,inactive,inactive,inactive,12.8 µM (active),1.01 (inactive),0.577,0.797,–,–,–,–,–,–
Cc1onc(-c2ccc(F)cc2)c1COc1ccc(C(=O)N2CCS(=O)(=O)CC2)cn1,inactive,inactive,inactive,inactive,inactive,0.971 (inactive),1.31,0.844,–,–,–,–,–,–
C=CC(=O)N1CCC[C@H](n2c(=O)n(-c3ccc(Oc4ccccc4)cc3)c3c(N)ncnc32)C1,inactive,2.09 µM (active),2.09 µM (active),inactive,inactive,-0.0902 (inactive),0.044,-0.151,–,–,–,–,–,–
CN1CCN(C(=O)[C@H]2[C@@H](C(=O)O)[C@H]3CC[C@@H]2O3)CC1,–,–,–,–,–,0.39 (inactive),0.568,0.663,-7.67% [at 8.44 µM] (inactive),9.83% [at 9.23 µM] (inactive),4.4% [at 9.23 µM] (inactive),inactive [at 9.52 µM],3.36% [at 9.73 µM] (inactive),–
CC1(N)CCN(c2cnc(-c3cccc(Cl)c3Cl)c(N)n2)CC1,inactive,inactive,inactive,inactive,inactive,-0.468 (inactive),-0.626,-0.55,–,–,–,–,–,–
COc1ccc2[nH]c(C(=O)N3CCC(CC(C)(C)O)CC3)cc2c1,inactive,inactive,inactive,inactive,inactive,0.0283 (inactive),0.0965,0.395,–,–,–,–,–,–
CCC(=O)N1CCOc2c(cc(-c3cc(OC)cc(OC)c3)cc2C(=O)N[C@H]2CCCN(C)C2)C1,inactive,4.17 µM (active),4.17 µM (active),inactive,inactive,1.12 (inactive),0.448,0.4,–,–,–,–,–,–
CC(C)NCCCn1c(Sc2cc(Cl)cc(Cl)c2)nc2c(N)ncnc21,inactive,20.9 µM (active),18.6 µM (active),inactive,inactive,-1.23 (inactive),-0.363,0.533,–,–,–,–,–,–
Cc1ccc(NS(=O)(=O)c2cccc(C#N)c2)c2[nH]cc(C#N)c12,inactive,0.372 µM (active),0.417 µM (active),inactive,inactive,-0.908 (inactive),-1.02,-1.95,–,–,–,–,–,–
OC[C@H]1O[C@@H](S[C@@H]2O[C@H](CO)[C@H](O)[C@H](n3cc(-c4cccc(F)c4)nn3)[C@H]2O)[C@H](O)[C@@H](n2cc(-c3cccc(F)c3)nn2)[C@H]1O,inactive,inactive,inactive,inactive,inactive,-0.122 (inactive),0.00215,0.252,–,–,–,–,–,–
O=C(O)CC(C(=O)O)n1c(O)c(C2=c3cc(Br)ccc3=NC2=O)sc1=S (centres undefined),inactive,inactive,inactive,5.15 µM (active),10.1 µM (active),1.23 (inactive),0.91,1.08,–,–,–,–,–,–
CCN(C(=O)c1ccccc1OC)c1cc2c(cc1N1CCNC[C@H]1C)n(C)c(=O)n2C,inactive,inactive,inactive,inactive,inactive,-0.888 (inactive),-0.889,-0.903,–,–,–,–,–,–
O=C(/C=C/N1C[C@H]2C[C@@H]1CN2c1ccccn1)c1ccccc1O,inactive,inactive,inactive,inactive,inactive,1.02 (inactive),0.925,0.836,–,–,–,–,–,–
COc1cc2c3c(n(CCCNCCO)c(=O)c2cc1OC)-c1cc2c(cc1C3=O)OCO2,5.87 µM (active),0.0263 µM (active),0.0295 µM (active),inactive,inactive,–,-2.45,-1.56,–,–,–,–,–,0.0078 µM (active)
O=C(Nc1cccc(C(F)(F)F)c1)c1cccc2cc(Oc3cc(CO)ncn3)ccc12,inactive,inactive,inactive,inactive,inactive,-0.478 (inactive),-0.0588,-0.749,–,–,–,–,–,–
CCOC(=O)N[C@@H]1CC[C@@H]2[C@@H](C1)C[C@H]1C(=O)O[C@H](C)[C@H]1[C@H]2/C=C/c1ccc(-c2cccc(F)c2)cn1,inactive,18.6 µM (active),13.2 µM (active),inactive,inactive,0.314 (inactive),1.37,1.33,–,–,–,–,–,–
Cc1ccc(NC(=O)c2ccc3c(c2)OCCO3)cc1NC(=O)c1ccc2nc(OCCN3CCCC3)ccc2c1,0.286 µM (active),0.0574 µM (active),0.0456 µM (active),inactive,inactive,-1.99 (inactive),-1.87,-2.21,–,–,–,–,–,–
Cc1nnn(C)c1-c1cnc2c3ccc(C(C)(C)O)cc3n([C@H](c3ccccc3)C3CCOCC3)c2c1,inactive,0.0074 µM (active),0.0093 µM (active),18.3 µM (active),16.1 µM (active),–,-1.84,-2.14,–,–,–,–,–,0.549 µM (active)
O=C1CC[C@H](N2Cc3c(OCc4ccc(CN5CCOCC5)cc4)cccc3C2=O)C(=O)N1,inactive,0.0166 µM (active),0.0332 µM (active),inactive,inactive,1.34 (inactive),1.06,1.23,–,–,–,–,–,–

Compound,Potency [1],Potency [2],Potency [3],Potency [4],Potency [5],Z-AUC [6],"Z-AUC [6, 7]",Z-AUC ([6]; measured here: PEO4 Z-AUC),"activity change, negative = inhibition [1]","activity change, negative = viability loss [2]","activity change, negative = cell killing [3]",outcome [4],"activity change, negative = inhibition [5]",Potency [6]
CC(C)C[C@@H]1NC(=O)[C@@H](C(C)C)NC(=O)[C@@H]2CCCN2C(=O)[C@@H](CC(=O)O)NC(=O)[C@@H](Cc2c[nH]c3ccccc23)NC1=O (cyclo(L[dW][dD]P[dV])),inactive,inactive,inactive,inactive,inactive,-0.319 (inactive),0.0618,-0.23,–,–,–,–,–,–
COc1cc2c3c(n(CCCN4CCOCC4)c(=O)c2cc1OC)-c1cc2c(cc1C3=O)OCO2,inactive,0.372 µM (active),0.209 µM (active),inactive,inactive,-2.49 (inactive),-2.16,-0.656,–,–,–,–,–,–
CN(Cc1ccc(/C=C/C(=O)NO)cc1)CC12CC3CC(CC(C3)C1)C2,0.33 µM (active),0.263 µM (active),0.209 µM (active),inactive,inactive,-0.476 (inactive),-0.953,-1.12,–,–,–,–,–,–
NC(=O)/C(=C/n1cnc(-c2cc(C(F)(F)F)cc(C(F)(F)F)c2)n1)c1cncnc1,3.3 µM (active),0.417 µM (active),0.235 µM (active),inactive,inactive,-0.773 (inactive),-2.06,-1.68,–,–,–,–,–,–
CC1(C)C(N(O)C(=O)Nc2ccc(Cl)cc2)N(c2ccc(Cl)cc2)C(=O)N1CC(=O)N/N=C/C=C/c1ccc([N+](=O)[O-])o1 (centres undefined),14.7 µM (active),7.42 µM (active),8.33 µM (active),inactive,14.3 µM (active),1.66 (inactive),1.13,1.09,–,–,–,–,–,–
N#Cc1ccc(N(Cc2ccc(Br)cc2)n2cnnc2)cc1,inactive,inactive,inactive,inactive,inactive,-0.397 (inactive),-0.74,-0.908,–,–,–,–,–,–
CSC[C@H]1CN(Cc2c[nH]c3c(N)ncnc23)C[C@@H]1O,inactive,inactive,inactive,inactive,inactive,1.09 (inactive),0.706,1.05,–,–,–,–,–,–
Nc1nc(OC(c2ccc(-c3cccc(F)c3)cc2)C(F)(F)F)cc(-c2ccc(C[C@@H](N)C(=O)O)cc2)n1 (some centres undefined),inactive,18.6 µM (active),20.9 µM (active),inactive,inactive,1.03 (inactive),1.4,1.67,–,–,–,–,–,–
COCCOC(=O)N1CCN(S(=O)(=O)c2cc(F)c(Oc3ccc(Cl)cc3)c(F)c2)C(C(=O)NO)C1 (centres undefined),18.6 µM (active),5.9 µM (active),4.68 µM (active),inactive,inactive,-1.01 (inactive),-1.23,-1.17,–,–,–,–,–,–
COc1cc2c3c(n(CCCn4ccnc4)c(=O)c2cc1OC)-c1cc2c(cc1C3=O)OCO2,inactive,0.0105 µM (active),0.0132 µM (active),inactive,inactive,–,-2.51,-1.77,–,–,–,–,–,0.0078 µM (active)
CN1C(=O)[C@@H](NC(=O)c2n[nH]c(Cc3ccccc3)n2)COc2ccccc21,inactive,inactive,inactive,inactive,inactive,-0.646 (inactive),-0.812,-0.659,–,–,–,–,–,–
O=C(Nc1ccc(OC(F)(F)Cl)cc1)c1cnc(N2CC[C@@H](O)C2)c(-c2ccn[nH]2)c1,inactive,16.6 µM (active),14.8 µM (active),inactive,inactive,-1.46 (inactive),-0.874,-0.386,–,–,–,–,–,–
Cc1cc2cc(Oc3ccnc(Nc4cccc(CS(=O)(=O)NCCN(C)C)c4)n3)ccc2[nH]1,13.1 µM (active),8.33 µM (active),5.9 µM (active),inactive,inactive,0.517 (inactive),0.192,0.0861,–,–,–,–,–,–
COc1ccc(C(=O)N2CCN(C(=O)/C=C/c3ccc(Br)cc3)CC2)cc1,inactive,inactive,inactive,inactive,inactive,1.19 (inactive),1.01,1.05,–,–,–,–,–,–
Nc1n[n+]([O-])c2ccccc2[n+]1[O-],inactive,18.6 µM (active),10.5 µM (active),inactive,inactive,-0.469 (inactive),-1.12,-1.08,–,–,–,–,–,–
CCC1CCCCN1C(=O)n1ncc(C(O)(c2ccccc2)c2ccccc2)n1 (centres undefined),inactive,10.5 µM (active),14.8 µM (active),inactive,inactive,0.1 (inactive),0.47,0.409,–,–,–,–,–,–
CC(=O)Nc1cc(Oc2ccc3c(nc(Nc4ccc(F)cc4F)n3C)c2C)ccn1,0.262 µM (active),11.8 µM (active),2.63 µM (active),inactive,inactive,-0.216 (inactive),-0.646,-1.5,–,–,–,–,–,–
Cc1cc(-c2cnn3c(NCC4CC(C)(O)C4)cc(Oc4cccnc4)nc23)ccc1C(=O)NC1CC1 (centres undefined),–,0.148 µM (active),0.132 µM (active),–,–,-0.227 (inactive),0.402,-0.202,-24.9% [at 5.1 µM] (inactive),–,–,inactive [at 4.49 µM],-10.8% [at 4.52 µM] (inactive),–
OC1CCC([C@H](O)C[C@H]2c3c(F)cccc3-c3cncn32)CC1 (some centres undefined),inactive,inactive,inactive,inactive,inactive,-0.0426 (inactive),0.377,0.204,–,–,–,–,–,–
